In PubChem BioAssay (NCI):
This is part of a sample that, as a whole, favours compounds with a hit. Of some 83,000 tested, about 20% had one in any assay.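 Activity criterion: percent growth below 10, measured after cells in 96-well plates were exposed to a single compound concentration for 48 hours.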 A number with no mark means an inactive call. Calls of active or inactive are those of the source.

Test system: MCF7 breast
Assay: NCI-60 one-dose screen, 48 h (100 = growth as untreated, 0 = no growth, -100 = all killed)
Conditions: 10 µM unless noted

Row | SMILES | growth
1 | CO/C=C/C(=O)c1cc2cnc3c(=N)cc(NC(=O)C(C)C)c([nH]1)c23 | 1.14% (active)
2 | Cc1cc2c(-c3nc4ccccn4c3Nc3cccc4ccccc34)c(O)c(O)cc2c(O)c1-c1c(C)cc2c(-c3nc4ccccn4c3Nc3cccc4ccccc34)c(O)c(O)cc2c1O | 14.7%
3 | Cc1cc(N2CCOCC2)nc(N(CCNc2ccnc3cc(Cl)ccc23)Cc2cccs2)n1 | 18.2%
4 | CCCCCCCC(=O)SCC/C=C/[C@@H]1CC(=O)NCc2cc(ccn2)C2=N[C@@](C)(CS2)C(=O)N[C@@H](C(C)C)C(=O)O1 | 14.1%
5 | Cc1sc2c(c1C)c(=O)nc1c(-c3nc4ccccc4s3)n[nH]n12 | 79.6%
6 | CC(C)(C)CC(C)(C)Nc1c(-c2c(O)c3ccccc3oc2=O)nc2c(Cl)cc(C(F)(F)F)cn12 | 107%
7 | CCOc1cccc(/C=N/NC(=O)c2ccccc2Nc2ccnc(C(F)(F)F)c2)c1O | 2.99% (active)
8 | Cc1cc2c(-c3nc4ccccn4c3NC3CCCCC3)c(O)c(O)cc2c(O)c1-c1c(C)cc2c(-c3nc4ccccn4c3NC3CCCCC3)c(O)c(O)cc2c1O | 43%
9 | C=CCC(=O)N[C@H](/C=C/C(=O)O)Cc1ccc(-c2cc(Cl)cc(Cl)c2)cc1 | 92.7%
10 | CN1CCN(c2nc(NCCNc3ccnc4cc(Cl)ccc34)c3ccccc3n2)CC1 | 36%
11 | C[C@@H](C[C@H](CCO)c1cc(C(F)(F)F)cc(C(F)(F)F)c1)c1ccc2ccccc2c1 | 78.9%
12 | C=C1C(=O)O[C@H]2[C@H]1CC/C(Cn1cc(-c3cc(C)c(C)cc3C)nn1)=C\CC[C@@]1(C)O[C@@H]21 | -62.3% (active)
13 | COc1ccc2c(CCCc3ccc(Cl)cc3Cl)c3[n+](cc2c1OC)CCc1cc2c(cc1-3)OCO2 | 6.01% (active)
14 | CCN1CCN(c2cc(C)nc(N(CCCNc3ccnc4cc(Cl)ccc34)Cc3ccc4c(c3)OCO4)n2)CC1 | 4.2% (active)
15 | O=C1CC(c2ccc(Cl)cc2)c2ncn(-c3cccc(Cl)c3)c2N1 (centres undefined) | 61.2%
16 | Cc1ccccc1Nc1nc2nonc2nc1Nc1cccc(C)c1C | 43.3%
17 | Fc1ccc(NCc2cn(-c3ccccc3)nc2-c2ccc(OCc3ccccc3)cc2)cc1Cl | 94.1%
18 | CCCCCCCC(=O)SCC/C=C/[C@@H]1CC(=O)NCc2cccc(n2)C2=N[C@@](C)(CS2)C(=O)N[C@@H](C(C)C)C(=O)O1 | 15.5%
19 | COC(=O)C1CCc2sc3ncnc(Nc4cn[nH]c4C(=O)Nc4ccc(CN5CCN(C)CC5)cc4)c3c21 (centres undefined) | 4.8% (active)
20 | C=CC(=O)N(C)[C@H]1C[C@H]2OC(C)(C1OC)n1c3ccccc3c3c4c(c5c6ccccc6n2c5c31)C(=O)NC4 (some centres undefined) | 12.5%

Row | SMILES | growth
21 | Cc1cc(N(CCNc2ccnc3cc(Cl)ccc23)Cc2ccc3c(c2)OCO3)nc(N2CCN(C)CC2)n1 | 15.3%
22 | CN1CCN(CCCOc2cccc3nc(Nc4ccc(Cl)c(C(F)(F)F)c4)ccc23)CC1 | -67.3% (active)
23 | Nc1c2c(c(O)c3c1=C(CO)C=N3)=NCCS2 | -50.8% (active)
24 | Cc1cc(O)c2c(c1)C1OC(=O)CCCCCN1C1=C2C(=O)c2cccc(OC3CC(O)C(O)C(C)O3)c2C1=O (centres undefined) | 17.7%
25 | CC1(C=O)NC(=O)NC1=O (centres undefined) | 95.6%
26 | COc1ccc(Nc2ncccc2NC(=O)c2cn(Cc3cccc(Oc4ccccc4)c3)nn2)cc1 | 89.9%
27 | OCCNC(=S)Nc1ccc(-c2nc(N3C[C@H]4CC[C@@H](C3)O4)c3cccn3n2)cc1 | 9.19% (active)
28 | O=C(c1ccccc1)C(c1ccccc1)N1CCOCC1 (centres undefined) | 98.3%
29 | NN1C(=O)CSC1=S | 94.8%
30 | CC12O[C@H](C[C@@H](OC(=O)CCC(=O)O)[C@H]1O)n1c3ccccc3c3c4c(c5c6ccccc6n2c5c31)C(=O)NC4=O | 19.2%
31 | C=C1[C@@H](O)C[C@H]2C(C)(C)C[C@H](Cl)C[C@]2(C)[C@H]1C[C@H](O)[C@H]1CC(=O)NC1=O | -18.8% (active)
32 | COC(=O)[C@H](Cc1ccccc1)NC(=O)[C@@H](OC)[C@@H]1Cc2cc3cc(OC4CC(OC5CC(O)C(O)C(C)O5)C(O)C(C)O4)c(C)c(O)c3c(O)c2C(=O)[C@H]1OC1CC(OC2CC(OC3CC(C)(O)C(O)C(C)O3)C(O)C(C)O2)C(O)C(C)O1 (some centres undefined) | 3.21% (active)
33 | CCOC(=O)C1=C(C)N=C2Sc3cccc(OC)c3N2[C@H]1c1ccccn1 | 97%
34 | CNC(=O)c1cc(Oc2cccc3nc(Nc4ccc(Oc5ccccc5)cc4)ccc23)ccn1 | 43.2%
35 | COc1ccc(-c2nc(N)ncc2Oc2ccccc2OC)c(O)c1 | 23.4%
36 | CSc1nc2ncncc2[nH]1 | 94.4%
37 | Nc1c2c(c(O)c3c1=C(CO)C=N3)=NCCS2=O (centres undefined) | -50.6% (active)
38 | CC(C)=CCc1cc2c(cc1O)C1=C(C(=O)C3=C(NCCS3(=O)=O)C1=O)C(C=C(C)C)O2 (centres undefined) | -43.2% (active)
39 | CC/C=C\C[C@H]1C/C=C2/C(=O)C=C[C@@H]2C/C=C\CCCC(=O)O1 | -1.97% (active)
